Data: PubChem BioAssay AID1159580 (chemical genetic matrix, 2015)
About 2,000 (36%) of roughly 5,500 compounds were called active. Inconclusive results (about 18%) are left out. No stated cut-off is given here; in the data, active means normalized growth mostly below about 0.91 (no sharp cut-off); inconclusive means no clear call, values can overlap the other calls; inactive means mostly above about 0.92. The list shows a part of the results.

Assay: chemical genetic growth profiling, strain panel (AID 1159580);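 further: tested at 20 µM; growth read once vehicle control cultures reached saturation at 30 °C; 1 = growth at the plate median or of vehicle wells; lower values mean less growth of the strain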
Conditions: S. cerevisiae deletion strains, growth OD

Measured: normalized growth

O=C(Nc1cccc(Cl)c1)O/N=C1\CCCc2occc21
inactive: locus YAR019C, strain CDC15, active compounds read low 0.937 | locus YBL105C, strain PKC1, active compounds read low 0.952 | locus YBR135W, strain CKS1, active compounds read low 0.936 | locus YBR136W, strain MEC1, active compounds read low 0.939 | locus YBR160W, strain CDC28, active compounds read low 0.943 | locus YDL017W, strain CDC7, active compounds read low 0.949 | locus YDL028C, strain MPS1, active compounds read low 0.933 | locus YDL101C, strain DUN1, active compounds read low 0.965 | locus YDL108W, strain KIN28, active compounds read low 0.929 | locus YDL132W, strain cdc53, active compounds read low 0.917 | locus YDL214C, strain PRR2, active compounds read low 0.809 | locus YDR052C, strain DBF4, active compounds read low 0.964 | locus YDR054C, strain cdc34, active compounds read low 0.927 | locus YDR226W, strain ADK1, active compounds read low 0.945 | locus YDR477W, strain SNF1, active compounds read low 0.798 | locus YER123W, strain YCK3, active compounds read low 0.759 | locus YER133W, strain GLC7, active compounds read low 0.789 | locus YFL009W, strain cdc4, active compounds read low 0.925 | locus YFL029C, strain CAK1, active compounds read low 0.941 | locus YFR003C, strain YPI1, active compounds read low 0.937 | locus YFR019W, strain FAB1, active compounds read low 0.944 | locus YFR028C, strain CDC14, active compounds read low 0.935 | locus YGR040W, strain KSS1, active compounds read low 0.83 | locus YGR052W, strain FMP48, active compounds read low 0.8 | locus YGR092W, strain DBF2, active compounds read low 0.69 | locus YHR079C, strain IRE1, active compounds read low 0.667 | locus YHR082C, strain KSP1, active compounds read low 0.752 | locus YHR205W, strain SCH9, active compounds read low 0.659 | locus YIL147C, strain SLN1, active compounds read low 0.943 | locus YJL095W, strain BCK1, active compounds read low 0.671 | locus YJL128C, strain PBS2, active compounds read low 0.954 | locus YJL157C, strain FAR1, active compounds read low 0.842 | locus YJR016C, strain ILV3, active compounds read low 0.931 | locus YJR066W, strain TOR1 (second series), active compounds read low 0.86 | locus YJR066W, strain TOR1, active compounds read low 0.742 | locus YKL048C, strain ELM1, active compounds read low 0.899 | locus YKL067W, strain YNK1, active compounds read low 0.817 | locus YKL101W, strain HSL1, active compounds read low 0.829 | locus YKL193C, strain SDS22, active compounds read low 0.926 | locus YKL203C, strain TOR2, active compounds read low 0.792 | locus YLR133W, strain CKI1, active compounds read low 0.843 | locus YLR403W, strain SFP1, active compounds read low 0.748 | locus YML070W, strain DAK1, active compounds read low 0.788 | locus YMR001C, strain CDC5, active compounds read low 0.935 | locus YMR205C, strain PFK2 (second series), active compounds read low 0.831 | locus YMR277W, strain FCP1, active compounds read low 0.932 | locus YNL006W, strain LST8, active compounds read low 0.939 | locus YNL020C, strain ARK1, active compounds read low 0.828 | locus YNL161W, strain CBK1, active compounds read low 0.945 | locus YNL183C, strain NPR1, active compounds read low 0.652 | locus YNL207W, strain RIO2, active compounds read low 0.936 | locus YNL222W, strain SSU72, active compounds read low 0.929 | locus YNL307C, strain MCK1 (second series), active compounds read low 0.83 | locus YOL078W, strain AVO1, active compounds read low 0.923 | locus YOL136C, strain PFK27, active compounds read low 0.798 | locus YOR061W, strain CKA2, active compounds read low 0.85 | locus YOR119C, strain RIO1, active compounds read low 0.847 | locus YOR231W, strain MKK1, active compounds read low 0.672 | locus YOR329C, strain SCD5, active compounds read low 0.959 | locus YPL031C, strain PHO85, active compounds read low 0.741 | locus YPL153C, strain RAD53, active compounds read low 0.772 | locus YPL204W, strain HRR25, active compounds read low 0.773 | locus YPL209C, strain IPL1, active compounds read low 0.947 | locus YPR025C, strain CCL1, active compounds read low 0.943 | locus YPR106W, strain ISR1, active compounds read low 0.944 | locus YPR111W, strain DBF20, active compounds read low 0.918 | strain NNK1, active compounds read low 0.927 | strain TSCII, active compounds read low 0.927
active: locus YHR030C, strain SLT2, active compounds read low 0.649 | locus YLR113W, strain HOG1, active compounds read low 0.613 | locus YPL256C, strain CLN2, active compounds read low 0.631
